Among all 69,000 compounds or so, about 8,600 (12%) showed an effect of 50% or more. The list comes from a sample in which strong results are over-represented; it also holds similar structures and randomly drawn compounds.

The assay relates to Plasmodium berghei. As to the kind of experiment: Screen against P. berghei liver stage (PbLuc), transformed with Luciferase, at 10uM. To be noted: tested at 10 uM. In kind it is functional, HepG2.
As for `O=C1NCC(C(=O)Nc2ncc(Cc3ccc(F)cc3)s2)N1` (configuration not stated), the INHIBITION is 26.5%.
The figure for `CC(C)c1noc(C(C)Nc2nccc(CCC(F)(F)F)n2)n1` (configuration not stated) is 29.6%.
The figure for `CC(C)Oc1ccc(CC2=N[C@](C)(CO)CO2)cc1` is 16%; for `O=C1CO[C@@H]2CN(S(=O)(=O)c3ccccc3F)C[C@H]2N1` it is 44.4%; for `CN(C)C(=O)N1C[C@H]2CN(Cc3cccc(F)c3)C(=O)[C@H]2C1` it is 33%.
For `OC(COCc1ccc(Cl)cc1)CN1CC(n2cccn2)C1` (configuration not stated) the value was -3.6%; for `COc1ccc(C(=O)NC2CC2)c(OC2CCN(C3CCC3)CC2)c1`, 29.4%.
Turning to `O=C1NCC2(CCCN(C(=O)c3c[nH]nc3C3CCCCC3)C2)O1` (configuration not stated), the INHIBITION amounted to 31.8%.
Take `O=C(Cc1ccsc1)N1CCCC(c2n[nH]c3nccnc23)C1` (configuration not stated): the INHIBITION is recorded as 59.1%.
On to `CCOCC1CN(Cc2cnn(C)c2)Cc2nn(C)cc21` (configuration not stated), for which the INHIBITION worked out at 18.2%.
On to `CCc1ccc(C2CCCCCN2C(=O)CNC(=O)C2CC2)o1` (configuration not stated), for which the INHIBITION is reported as 63.7%.
For `CCN(CC)c1ncc(CNC2CCc3nc(C)nn3C2)s1` (configuration not stated) the value was 4.22%; for `CCCc1nc(NCCOC)c2c(n1)c(C)nn2CC`, 17%; for `CN1CCOC(CNCc2csc(C3CCCCC3)n2)C1` (configuration not stated), 13.6%.
As for `NC(=O)C1CCN(Cc2ccc(S(=O)(=O)N3CCCC3)o2)CC1`, the INHIBITION is listed as 16.5%.
The figure for `Cc1nnc(Nc2cccc(C3CCN(CCO)CC3)n2)s1` is 13.6%.
For `Oc1cccc(CN2CCN(C3CCc4ccccc4C3)CC2)c1` (configuration not stated) the value was 54.8%.
For `O=S(=O)(c1ccccc1N1CC(n2cccn2)C1)C(F)(F)F` the value was 43.5%.
Regarding `CCNC(=O)c1cn2cc(-c3ccccc3Cl)n(CC3CC3)c(=O)c2n1`, the INHIBITION is 73.5%.
For `CC1c2ncc(COCC3CCOCC3)n2CCN1C(=O)c1ccco1` (configuration not stated) the value was 47.2%.
The figure for `COc1ccc(S(=O)(=O)NCCC(=O)NCc2ccoc2)cc1OC` is 3.77%; for `O=C(NCCc1cccs1)NC1CCN(c2ncccn2)CC1` it is -89%; for `O=C(COCC1CCCCO1)N1CCN(Cc2ccccc2F)C(=O)C1` (configuration not stated) it is 45.6%.
For `Cn1ccnc1CN1CCC2(CC1)CN(c1cncnc1)C(=O)CO2`, the INHIBITION is 57.9%.
The figure for `CCC(CO)NCc1ccc(-c2ccc(Cl)cc2)o1` (configuration not stated) is 17.7%; for `CC(C)NC(=O)[C@H]1CCS(=O)(=O)[C@@H]2CN(c3ncc(F)cn3)C[C@H]12` it is -13%.
The figure for `CC1c2ccsc2CCN1Cc1cc2c(cc1O)OCO2` (configuration not stated) is 18.2%; for `Cc1noc(C)c1CN1C[C@@H]2COC[C@@H](CC(=O)N3CCCCO3)[C@@H]2C1` it is 41.6%; for `CN1CCN(Cc2cccnc2)C2(CCN(c3ncc(F)cn3)C2)C1=O` (configuration not stated) it is -8.19%.
The figure for `CNC(=O)[C@@H]1C[C@H]2CN(Cc3c(C)noc3C)C[C@H]2N1C(C)C` is 83.8%; for `COc1cccc(-c2c[nH]c(C3CCCN3)n2)c1` (configuration not stated) it is -8.45%.
`Cc1ccccc1N1CCN(C2CCCN(C(=O)CCC(C)C)C2)CC1` (configuration not stated): the INHIBITION is on record as 46.6%.
For `CCS(=O)(=O)NC[C@]12COC[C@H]1CN(Cc1cc(C)on1)C2` the value was 18.8%; for `CN(C)[C@@H]1CCN(S(=O)(=O)C2CC2)[C@H]1Cc1ccccc1`, 27.5%; for `COC[C@@H]1CCC[C@@]12CN(C(=O)C1CCOCC1)CCO2`, 33.1%.
Take `Cc1cnc(N2CCC3(CCC(C(=O)NC(C)C)C3)CC2)nc1` (configuration not stated): the INHIBITION was determined as 11.3%.
For `CC(C)c1noc(C(C)N2CCN(Cc3noc(C(C)(C)C)n3)CC2)n1` (configuration not stated) the value was -35.7%; for `O=c1[nH]cnc2c1CCN(S(=O)(=O)c1ccc(OC(F)(F)F)cc1)C2`, -10.1%.
`CC(NCc1ccc(OCC(N)=O)cc1)c1ccc(Cl)cc1Cl` (configuration not stated): the INHIBITION is recorded as 32.2%.
The figure for `COCCN(Cc1ccc(C)cc1)Cc1c[nH]cn1` is 63.8%; for `CCOCC1CN(Cc2cccs2)Cc2nn(C)cc21` (configuration not stated) it is -2.72%.
For `CCSc1cncc(N2CCC(C(=O)NC(C)C(C)C)CC2)n1` (configuration not stated) the value was -26.2%.
The figure for `COCc1cc(O)nc(C2CCCN(Cc3cc(OC)ccc3F)C2)n1` (configuration not stated) is 52.3%.
Take `Cc1oc(-c2ccco2)nc1CNC1CCCN(c2cccnn2)C1` (configuration not stated): the INHIBITION is -21.55%.
In the case of `CCC(=O)N1CCN(C(=O)Nc2cccc(N3CCOCC3)c2)CC1`, the INHIBITION stood at 23.2%.
For `Cc1c(CNC(=O)c2cn(CCC3CCCCN3)nn2)cnn1C` (configuration not stated) the value was -70.7%.
For `CSc1nc2ccsc2c(=O)n1CC(=O)N(C)C1CCCCC1` the value was 26.6%.
For `CC1CCCCN1S(=O)(=O)NCCNC(=O)c1ncccc1O` (configuration not stated), the INHIBITION is listed as -27.3%.
The figure for `Cc1cc(C)n(CC(C)Nc2nc(-c3ccncc3)nc3c2CNC3)n1` (configuration not stated) is 49.2%; for `COc1ccc(-c2cnc(N(C)C)nc2C2CN(C(C)=O)CCO2)cc1` (configuration not stated) it is 7.52%.
In the case of `N[C@@H]1CC[C@H](C(=O)NCc2ccc3nonc3c2)C1`, the INHIBITION is given as 0%.
For `Cc1ccc(NC(=O)CNC(C)Cc2ccsc2)cc1F` (configuration not stated) the value was 52.2%; for `CCN(CC)C(=O)c1cccc(Cn2nc(C)cc2C)c1`, 10.5%; for `COCCCNC(=O)CN(C)Cc1ccc(F)cc1Cl`, -102%.
The figure for `CNS(=O)(=O)CCCN1CCN(C(C#N)c2ccccc2)CC1` (configuration not stated) is 47.3%; for `Cc1cnn(CC2CCCCN2C(=O)Cc2c(C)noc2C)c1` (configuration not stated) it is 8.53%.
As to `CC(=O)NCCNC(=O)c1sccc1Br`, the INHIBITION is on record as 28.5%.
As to `Cc1noc(C)c1S(=O)(=O)N(C)Cc1nn(C)c(Cl)c1Cl`, the INHIBITION turned out to be 15.9%.
In the case of `Cc1ccc(C)c(OC2CCN(C(=O)CNc3ccccc3Cl)CC2)c1`, the INHIBITION stood at 83.9%.
For `Cc1cc(C)n(CC2CCCN2C(=O)c2cccn3ccnc23)n1` (configuration not stated), the INHIBITION was 15.32%.
As for `Cc1ccc(-c2nc(CN3CCCC(C(=O)N(C)C)C3)cs2)o1` (configuration not stated), the INHIBITION is given as 35.9%.
The figure for `Cc1cc(-c2cnc(N3CCSCC3)nc2-c2ccc(C)s2)on1` is 47.1%.
For `Cc1[nH]c2c(F)cccc2c1CC(=O)NCCCc1csc(N)n1` the value was 1.24%.
The figure for `O=C(NCC(F)(F)F)C1CSCN1S(=O)(=O)c1ccccc1F` (configuration not stated) is 52.3%.
As for `Cc1cc(CN(C)C(=O)CN2CC3(CCNCC3)OC2=O)n(C)n1`, the INHIBITION came to 64.8%.
Consider `CNC(=O)NCC1CCC2(CCN(C(=O)c3ccccn3)CC2)CO1` (configuration not stated), for which the INHIBITION is recorded as 35.8%.
The figure for `CC(C)NC(=O)[C@H]1C[C@@H]2[C@@H](C1)OCCN2CC1CC1` is 48.2%.

Source of the values: ChEMBL document CHEMBL4513216, “Probing the Open Global Health Chemical Diversity Library for Multistage-Active Starting Points for Next-Generation Antimalarials” (ACS Infect Dis, 2020).
